# Screens: PubChem BioAssay, several laboratories
# AHR activator – activates the human aryl hydrocarbon receptor; P35869; AHR-responsive luciferase reporter cells, luminescence; activation, % at 5 µM; hit rate 2.5% among 320,000; in the data active = activation above about 47%;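 also: 0% = vehicle wells and 100% = reference agonist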
# APOBEC3G inh – APOBEC3G (human) deaminase inhibition | Q9HC16 | recombinant A3G, ssDNA deamination FAM/TAMRA fluorescence | hit rate 0.28% among 330,000 | inhibition, % at 20 µM;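 active = inhibition of at least 40% at 20 µM, with no more than 30% in the related APOBEC3A deaminase screen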;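 also: plate controls were DMSO wells with A3G for no effect and wells lacking A3G enzyme for full effect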
# Target sequence (Q9HC16 whole entry, looked up): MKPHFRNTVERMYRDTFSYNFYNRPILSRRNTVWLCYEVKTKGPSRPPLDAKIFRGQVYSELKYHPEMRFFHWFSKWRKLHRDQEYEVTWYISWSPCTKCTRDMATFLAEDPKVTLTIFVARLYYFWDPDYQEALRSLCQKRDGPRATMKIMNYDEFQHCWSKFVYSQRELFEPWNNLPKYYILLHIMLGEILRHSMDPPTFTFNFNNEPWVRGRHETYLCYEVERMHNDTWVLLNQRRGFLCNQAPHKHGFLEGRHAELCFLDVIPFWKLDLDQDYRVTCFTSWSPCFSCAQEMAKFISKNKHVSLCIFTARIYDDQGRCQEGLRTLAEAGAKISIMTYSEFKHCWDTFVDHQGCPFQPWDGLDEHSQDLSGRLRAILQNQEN
# A3A deaminase – inhibitors of human APOBEC3A DNA deaminase; recombinant A3A, FAM/TAMRA ssDNA deamination fluorescence; P31941; hit rate 0.41% among 330,000; inhibition, % at 20 µM;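 active = at least 40% inhibition at 20 µM here, with at most 30% in a related deaminase screen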;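 also: plate controls were A3A with DMSO for no effect and wells lacking A3A enzyme for full effect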
# NTR1 agonist – agonists of human neurotensin receptor NTR1. AID 493036. NTR1-U2OS beta-arrestin-GFP spot imaging, agonist mode. hit rate 0.17% among 330,000. activation, % at 20 µM. P30989;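 active = activation at or above 40% of the spot to cytoplasm intensity ratio, with at least 20 cells analyzed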;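 also: 0% = DMSO without peptide and 100% = 100 nM NTR1 peptide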
# Numbers without * were called inactive; . = no result given. Hits are enriched below; roughly 3.2% of the tested compounds scored in any of these assays.
SMILES,AHR activator,APOBEC3G inh,A3A deaminase,NTR1 agonist
O=C(Nc1cccc([N+](=O)[O-])c1)c1[nH]ncc1Cl,75*,-1,3,0
COCCn1c(SCC(=O)Nc2ccc(F)cc2F)nc2c([nH]c3ccccc32)c1=O,71*,-3,1,1
COCC(=O)N(Cc1cc2cccc(C)c2[nH]c1=O)c1ccccc1,9,-6,-4,0
COc1cccc(-n2c(SCC(N)=O)nc3c([nH]c4ccccc43)c2=O)c1,75*,-5,-3,2
O=C(O)c1ccc(S(=O)(=O)c2ccc([N+](=O)[O-])cc2[N+](=O)[O-])cc1,3,-5,-4,2
CC(C)(C)C1CCC(=O)N(CCOc2ccccc2)CC1 (stereo not drawn),7,-8,-3,4
CCCc1cc(=O)oc2cc(C)cc(OC(C)C(=O)NCCCn3ccnc3)c12 (stereo not drawn),11,-9,-3,-1
Cc1cc2cc(C#N)c(N3CCOCC3)nc2cc1Cl,7,-8,-1,5
c1ccc(-c2nc3ccccc3c3nc4ccccc4n23)cc1,52*,-4,1,12
COc1ccc(/C=N/NC(=O)c2cc(-c3ccccc3)nc3ccccc23)c(OC)c1,25,-5,-2,0
COc1cc(/C=N/Nc2nc3ccccc3s2)ccc1OC(=O)c1ccccc1F,78*,2,4,1
Nc1nc(NCc2ccco2)nc(Nc2ccc(F)cc2)c1[N+](=O)[O-],113*,-3,-1,0
Cc1c(NC(=O)COC(=O)Cc2ccc(F)cc2)c(=O)n(-c2ccccc2)n1C,1,-11,0,0
C=CCn1c(SCC(=O)N2CCN(c3ccccc3)CC2)nc2c([nH]c3ccccc32)c1=O,66*,-2,-1,1
COc1cc(NC(=S)N2CCC(C(N)=O)CC2)c(OC)cc1Cl,3,-7,-4,0
Cn1nc(Cc2cccc3ccccc23)c(C#N)c1N,0,-9,-2,0
O=C(N/N=C/c1ccc2cccc(OCc3ccccc3)c2n1)c1ccc(Br)cc1,69*,-2,-1,8
CC1CCCN(C(=O)COC(=O)c2ccc3[nH]c4c(c3c2)CCCC4)C1 (stereo not drawn),0,-5,2,7
CNc1cc(CSc2ccc(Cl)cc2)nc(C)n1,68*,-5,0,0
O=C1CS/C(=N/N=C/c2c[nH]c3ccccc23)N1,78*,-7,-3,1
O=C(O)CCC(=O)N1N=C(c2ccccc2)CC1c1cccs1 (stereo not drawn),-1,-2,-2,1
O=C(CSc1nnc(-c2ccc3c(c2)OCO3)o1)Nc1ncc(Cl)cc1Cl,133*,-4,2,0
COc1cc(CNCc2ccccc2)cc(Cl)c1OC,-1,-7,3,3
CCc1ccc(NC(=O)Nc2c(C)n(C)n(-c3ccccc3)c2=O)cc1,5,20,-2,-1
COc1ccc(C(=O)Cn2c(=N)n(C)c3ccccc32)cc1,76*,-5,-4,-1
SMILES,AHR activator,APOBEC3G inh,A3A deaminase,NTR1 agonist
Clc1ccc(-c2cn3c(n2)SCC3)cc1,-5,19,-3,0
CCCCOC(=O)/C(=C/c1cn(C)c2ccccc12)NC(=O)c1ccc(OC)cc1,81*,-2,2,1
COc1ccccc1NC(=O)c1cc([N+](=O)[O-])ccc1N1CCOCC1,60*,-2,6,2
C/C(=N\NC(=O)CNc1cccc(C)c1)c1ccc(Br)s1,71*,-15,1,19
CCOC(=O)c1c(NC(=O)C(C)NCc2ccco2)sc2c1CCC(C)C2 (stereo not drawn),51*,1,-1,11
O=C1NC2(Nc3ccccc31)C(=O)Nc1ccccc12 (stereo not drawn),51*,-4,-5,0
COc1ccc(OC)c2sc(NNC(=O)COc3ccccc3)nc12,79*,-6,1,0
CC(=C/c1ccco1)/C=N/NC(=O)CSc1nnc(SCc2ccc(C)cc2)s1,-5,-9,2,5
Cc1onc(-c2ccccc2)c1C(=O)Nc1cccc(S(=O)(=O)N2CCCCC2)c1,0,14,2,2
N#CC1=C(N)SC(N)=C(C#N)C1CCc1ccccc1,86*,-4,-1,5
CCOc1ccc(-c2nc(CN(Cc3ccccc3)C[C@@H]3CCC(=O)N3)c(C)o2)cc1,14,-7,-1,5
Cc1nnc(NC(=O)c2oc3ccccc3c2C)s1,62*,-2,7,1
C/C(=N\NC(=O)COc1cccc(Br)c1)c1ccc2c(c1)OCCO2,6,1,1,3
CCOC(=O)c1c(C)n(C)c2ccc(OC)c(NC(=O)CCN3CCSCC3)c12,65*,-3,-1,-1
Cc1cc(NCCCN2CCOCC2)n2ncc(-c3ccc(Cl)cc3)c2n1,26,-7,-4,-2
CN(Cc1cccc(F)c1)C(=O)c1cc(S(=O)(=O)N2CCOCC2)ccc1N1CCCC1,1,-3,1,1
O=C(Cc1c[nH]c2ccccc12)Nc1nc2ccccc2[nH]1,91*,3,3,-3
CC1Cc2ccccc2N1C(=O)CSc1nnnn1Cc1ccccc1 (stereo not drawn),48*,-2,0,1
N#Cc1c(NC(=O)c2cnccn2)sc2c1CCCC2,69*,1,5,0
Cc1ccc(C(=O)N/N=C\C=C\c2ccccc2[N+](=O)[O-])cn1,59*,-6,1,-1
O=C(CCC1CCCCC1)NCCS(=O)(=O)N1CCN(c2ccccc2)CC1,-1,-10,-3,1
O=C(/C(=C/O)N=Nc1ccc(Cl)cc1)c1ccncc1,73*,-5,-1,3
CCc1nnc(NC(=O)c2sc3nc4c(cc3c2N)CCCCCC4)s1,50*,-3,1,9
CC(=NCCc1c(C)[nH]c2ccc(OCc3ccccc3)cc12)C1=C(O)CC(c2ccccc2)CC1=O (stereo not drawn),77*,-4,3,3
Cn1nccc1C(=O)Nc1sc2c(c1C#N)CCCC2,30,-5,-3,2
SMILES,AHR activator,APOBEC3G inh,A3A deaminase,NTR1 agonist
O=C(Cc1nnc(NC(=O)c2ccccc2)s1)N/N=C\c1ccc(O)c(O)c1,56*,-2,-2,1
COc1ccc(N2C(=O)c3ccccc3C2O)cc1 (stereo not drawn),0,-28,-3,1
CN(C)c1ccc(C(O)Cc2nc3ccccc3n2C)cc1 (stereo not drawn),60*,-7,-3,0
C=C(C)C(COc1c2occc2cc2ccc(=O)oc12)OC(C)(C)C(O)COc1c2occc2cc2ccc(=O)oc12 (stereo not drawn),78*,-4,-1,2
Cc1[nH]ccc2c1[nH]c1cc(=O)ccc12,71*,-4,-2,0
O=C(/C=C/Nc1ccc(Br)cn1)c1cccc(OC(F)F)c1,2,-7,-3,0
COc1ccccc1NC(=O)c1sc(NC(=O)c2ccco2)c(C#N)c1C,66*,1,-1,2
C(=N/Nc1nc(-c2ccccc2)cc(-c2ccccc2)n1)/c1cccnc1,23,3,1,6
NNC(=O)c1csc(-c2ccccc2)n1,13,-7,-2,-1
O=C(Nc1ccc2c(c1)CCC2)c1ccc(Br)o1,24,2,1,2
Fc1ccc(/C=N/NC(=S)Nc2ccc(Cl)cc2)cc1F,26,-5,1,-1
